Compound activity from PubChem BioAssay.
Shown are actives, neighbours in structure and some others; about 11% of the full set was active somewhere.
BAZ2B block – inhibitors of human BAZ2B bromodomain. Q9UIF8. AlphaScreen BAZ2B-H3K14Ac peptide displacement. Potency, µM (titrated, usually from 114 µM), inactives show top-dose activity change, negative = inhibition, usual class: inhibitors. 360,000 compounds, 4.4% hits; note: potency is the fitted concentration of half-maximal effect; % is set by controls: 0 for no effect and ±100 for the full control effect; nearly all actives have a fitted effect of over 60% in size
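Protein-peptide AlphaScreen: BAZ2B 50 nM, b-H3K14Ac 50 nM, 1x PBS pH 7.4 + 0.01% Tween-20. Preincubation 30 min RT; cpd 30 min RT (top 110 uM); beads 20 min RT, light-protected.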
G9a inh – G9a (human) methyltransferase inhibition; G9a H3K9 monomethylation, AlphaScreen, 2 h; Potency, µM (doses to about 102 µM), for the others: top-dose activity, negative = inhibition, actives largely listed as inhibitors; 350,000 compounds, 8.8% hits; note: potency is the fitted concentration of half-maximal effect; % is set by controls: 0 for no effect and ±100 for the full control effect; nearly all actives have a fitted effect of over 75% in size
Target sequence (Q96KQ7 913-1193 limits assumed): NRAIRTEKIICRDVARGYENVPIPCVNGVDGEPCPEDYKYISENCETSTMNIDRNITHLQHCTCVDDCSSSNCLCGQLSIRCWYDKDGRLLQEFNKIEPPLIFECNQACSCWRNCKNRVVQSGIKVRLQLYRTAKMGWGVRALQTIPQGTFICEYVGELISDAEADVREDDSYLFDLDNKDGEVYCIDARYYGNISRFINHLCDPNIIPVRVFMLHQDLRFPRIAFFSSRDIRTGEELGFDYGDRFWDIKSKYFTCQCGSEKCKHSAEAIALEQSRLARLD
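AlphaScreen read-out: biotin-H3K9 peptide (500 nM) methylation by 20 nM enzyme with 20 uM SAM, 2 h at room temperature after 15 min compound preincubation; anti-monomethyl H3K9 antibody plus donor/acceptor beads, 10 min dark.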
PI5P4Ka inh – PI5P4K alpha (human) kinase inhibition | P48426 | PI5P4Kalpha enzyme, ADP-Glo luminescence, 60 min; active compounds read low | max response, % | 330,000 compounds, 1.2% hits | AID 652105; active = max response of -50% or lower; inconclusive = between -30% and -50%; inactive = -30% or higher; note: value at the top dose of about 77 µM; % is set by controls: 0 for no effect and ±100 for the full control effect
Target sequence (P48426 whole entry, looked up): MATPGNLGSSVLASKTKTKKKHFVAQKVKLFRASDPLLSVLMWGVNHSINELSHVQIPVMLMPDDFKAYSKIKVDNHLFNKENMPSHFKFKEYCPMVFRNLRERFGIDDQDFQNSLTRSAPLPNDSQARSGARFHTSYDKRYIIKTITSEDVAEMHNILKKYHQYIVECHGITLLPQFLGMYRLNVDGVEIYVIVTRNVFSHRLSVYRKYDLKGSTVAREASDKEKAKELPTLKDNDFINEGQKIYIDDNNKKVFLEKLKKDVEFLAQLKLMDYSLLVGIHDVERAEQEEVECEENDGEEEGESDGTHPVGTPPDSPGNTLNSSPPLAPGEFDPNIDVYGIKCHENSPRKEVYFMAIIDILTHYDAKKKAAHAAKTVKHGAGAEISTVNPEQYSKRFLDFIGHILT
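PI5P4Kalpha ADP-Glo assay; 5 microM ATP final; 60 min RT reaction; HEPES pH 7.4/EGTA/CHAPS, 5% DMSO; controls lacking substrate or enzyme; luminescent end-point.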
L3MBTL1 block – L3MBTL1 (human) inhibition | Q9Y468 | AlphaScreen L3MBTL1–H3K9me1 peptide binding | Potency, µM (highest dose often 57.1 µM), for inactives: at the highest dose activity, negative = inhibition, usual class: inhibitors | 230,000 compounds, 0.66% hits | AID 485360; note: potency is the fitted concentration of half-maximal effect; % is set by controls: 0 for no effect and ±100 for the full control effect; nearly all actives have a fitted effect of over 60% in size
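AlphaScreen proximity signal between nickel-chelate acceptor and streptavidin donor beads (final 10 ug/mL) reports binding of 50 nM L3MBTL1 to 75 nM biotin-H3 K9me1 peptide; complex incubated with compounds 30 min at room temperature; cefsulodin titration as control.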
JMJD2A Tudor – blocks the human JMJD2A Tudor domain | O75164 | AlphaScreen JMJD2A-Tudor / H3K4me3 peptide binding | Potency, µM (doses to about 114 µM), inactives show at the highest dose activity change, negative = inhibition, actives largely listed as inhibitors | 390,000 compounds, 4.4% hits; note: potency is the fitted concentration of half-maximal effect; % is set by controls: 0 for no effect and ±100 for the full control effect; nearly all actives have a fitted effect of over 50% in size
HP1b chromo inh – blocks HP1-beta chromodomain binding to methylated histone tails; P83916; AlphaScreen HP1-beta / biotin-H3K9me3 peptide binding; Potency, µM (doses to about 114 µM), for inactives: at the highest dose activity change, negative = inhibition, most hits filed as inhibitors; 390,000 compounds, 0.56% hits; note: potency is the fitted concentration of half-maximal effect; nearly all actives have a fitted effect of over 70% in size
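AlphaScreen: HP1-beta (50 nM) preformed 30 min with biotin-H3(1-18)K9me3 peptide (50 nM) in PBS pH 7.4, 0.01% Tween-20. Compound added for 30 min at RT, then streptavidin donor/nickel chelate acceptor beads (10 ug/mL) for 30 min.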
Numbers without * were called inactive; [ ] = another dose, or the depositor's remark. Unless noted, calls come from the whole dose curve; as a rule, active = well fitted inhibition curve with a large enough effect; inconclusive = small, poorly fitted or top-dose-only effect; inactive = no such curve, though single readings can be large or run the other way.

For CC(/C=N/n1cnnc1)=C\c1ccco1 the results were BAZ2B block -4.1%, G9a inh inconclusive, PI5P4Ka inh -3.5, L3MBTL1 block -8.9%, JMJD2A Tudor -22.2% and HP1b chromo inh 24.7%.
Screening CC1CCCC(C)N1/N=C/C=C/c1ccccc1[N+](=O)[O-] (stereo unspecified) returned BAZ2B block 22.4µM*, G9a inh 31.6µM*, PI5P4Ka inh 3.8, L3MBTL1 block inconclusive, JMJD2A Tudor 39.8µM* and HP1b chromo inh 28.2µM*.
For CC1CCCC=CC2CC(OC(=O)CN(C)C)CC2C(O)C=CC(=O)O1 (stereo unspecified) the results were PI5P4Ka inh -2.7, JMJD2A Tudor -11.8% and HP1b chromo inh 36.8%.
For Cc1cc(-c2csc(NC(=O)c3ccccc3C(F)(F)F)n2)c(C)n1Cc1ccccc1 the results were BAZ2B block 14.4%, G9a inh 44.7µM*, PI5P4Ka inh -25.0, L3MBTL1 block -6.2%, JMJD2A Tudor -17.1% and HP1b chromo inh 3.6%.
`CCCC[C@@H]1CCCO[C@@](C(=O)NCCOC)(C(F)(F)F)C1` gave JMJD2A Tudor -13.8% and HP1b chromo inh 26.3%.
`COCCNC(=O)CSc1nc2cc3c(cc2c(=O)n1Cc1ccc(C(=O)NCCc2ccc(OC)c(OC)c2)cc1)OCO3` gave BAZ2B block -4.5%, G9a inh 4.1%[59 µM], JMJD2A Tudor -9.3% and HP1b chromo inh 17.5%.
`COc1ccccc1C(=O)Nc1nnc2n1CCS2` gave BAZ2B block -13.6%, G9a inh 11.2µM*, JMJD2A Tudor inconclusive and HP1b chromo inh 12.0%[57 µM].
`CCC(CC)C(=O)OCc1cc(=O)n2nc(C3CC3)sc2n1` gave BAZ2B block -8.1%, G9a inh 14.8%[59 µM], JMJD2A Tudor -29.0% and HP1b chromo inh -16.1%.
`CC1CCC/C(=C(\C#N)c2nc(-c3cc4ccccc4oc3=O)cs2)C1` (stereo unspecified) gave BAZ2B block 13.4%, G9a inh -3.4%[59 µM], PI5P4Ka inh 9.1, L3MBTL1 block 9.4%, JMJD2A Tudor 51.9% and HP1b chromo inh 115.5%.
Screening COc1cccc(C(=O)CN2CCN(S(=O)(=O)c3ccc(Cl)cc3)CC2)c1 returned BAZ2B block -16.6%, G9a inh 10µM*, JMJD2A Tudor -15.9% and HP1b chromo inh 40.2%.
Clc1ccc(-c2nnc3sc(Cc4cccs4)nn23)c(Cl)c1 was read as BAZ2B block -32.4%, G9a inh 39.8µM*, PI5P4Ka inh -29.5, L3MBTL1 block -1.6%, JMJD2A Tudor -21.6% and HP1b chromo inh 37.1%.
`N#Cc1ccc(NC(=O)C2Cc3ccccc3CN2S(=O)(=O)c2ccc(F)cc2)cc1` (stereo unspecified) gave BAZ2B block -4.3%, G9a inh 16.7%[59 µM], JMJD2A Tudor -17.0% and HP1b chromo inh 10.3%.
COc1ccc2nc3oc(C(=O)N4CCN(c5cc(C)ccc5C)CC4)cc3cc2c1 was read as G9a inh -27.6%[59 µM], JMJD2A Tudor -8.3% and HP1b chromo inh 17.2%.
`CCCN(CCC)CCCNC(=O)C1CCCN(Cc2nc(-c3ccc(Cl)cc3)oc2C)C1` (stereo unspecified) gave BAZ2B block -7.8%, G9a inh -32.6%[59 µM], JMJD2A Tudor -10.4% and HP1b chromo inh 13.9%.
For O=C1OC(c2ccc3c(c2)OCO3)=N/C1=C\c1ccc(C(=O)O)cc1 the results were BAZ2B block -22.2%, G9a inh 39.8µM*, PI5P4Ka inh -10.9, JMJD2A Tudor -19.7% and HP1b chromo inh 4.4%.
Screening CCCn1c(=O)c2sccc2n2c(CCCC(=O)Nc3ccc(Oc4ccccc4)cc3)nnc12 returned BAZ2B block 12.7%, G9a inh 12.0%[59 µM], JMJD2A Tudor 2.2% and HP1b chromo inh 90.2%.
Screening CCN(CC)S(=O)(=O)c1ccc2c(c1)nc(CN(C)C(=O)Nc1ccc(C)c(Cl)c1)n2C returned BAZ2B block -20.6%, G9a inh 10.2%[59 µM], JMJD2A Tudor -17.9% and HP1b chromo inh 39.6%.
For Cc1ccc(NC(=O)CC2SC(=NC3CCCCC3)NC2=O)cc1 (stereo unspecified) the results were BAZ2B block -1.8%, G9a inh 89.1µM*, PI5P4Ka inh -2.7, L3MBTL1 block 0.6%, JMJD2A Tudor -12.4%[57.1 µM] and HP1b chromo inh 42.3%.
CCOC(=O)c1cc(-c2ccc(C)cc2)n(CCC(=O)NCCN(C)C)c1C was read as BAZ2B block 50.1µM*, G9a inh inconclusive, L3MBTL1 block -11.8%, JMJD2A Tudor inconclusive and HP1b chromo inh -13.5%.
For COc1ccc(-c2nc3cnc(N(C)C)nc3n(CCc3ccccc3)c2=O)cc1 the results were G9a inh 14.3%[12.7 µM].
Screening O=[N+]([O-])c1cccc(-c2n[nH]c(=S)n2-c2ccccc2)c1 returned BAZ2B block -5.1%, G9a inh 2.24µM*, PI5P4Ka inh -2.8, JMJD2A Tudor 22.4µM* and HP1b chromo inh 1.2%.
Screening CC1(C)CC(=O)C(C(C#Cc2ccccc2)C2=C(O)CC(C)(C)CC2=O)=C(O)C1 returned BAZ2B block inconclusive, G9a inh 12.6µM*, L3MBTL1 block 5.8%, JMJD2A Tudor -6.3% and HP1b chromo inh 28.2%.
CC(C)Cc1nn2cc(-c3cccc(Br)c3)nc2s1 was read as BAZ2B block inconclusive, G9a inh 65.3%[59 µM], JMJD2A Tudor 65.4% and HP1b chromo inh 37.0%.
Cn1cccc1Cc1nnc(SCC(N)=O)n1-c1ccc(F)cc1 was read as BAZ2B block -6.0%, G9a inh 89.1µM*, PI5P4Ka inh -1.8, L3MBTL1 block -10.6%, JMJD2A Tudor -13.4% and HP1b chromo inh 40.6%.
For COC(=O)c1cc2c(cc1NC(=O)c1c(C)nn(-c3ccc(C)cc3)c1-n1cccc1)OCO2 the results were BAZ2B block -11.1%, G9a inh -20.5%[59 µM], JMJD2A Tudor -3.8% and HP1b chromo inh 23.3%.
For CCCSCCCNC(=O)c1ccc2c(c1)nc1n2CCCCC1 the results were BAZ2B block 1.7%, G9a inh 11.1%[59 µM], JMJD2A Tudor -0.3% and HP1b chromo inh 24.9%[57 µM].
COc1ccccc1C(=O)Nc1cccc(C(=O)OCc2cc(=O)n3nc(C4CC4)sc3n2)c1 was read as BAZ2B block -0.8%, G9a inh 16.8%[59 µM], JMJD2A Tudor -4.3% and HP1b chromo inh 37.4%.
`COc1ccc2[nH]cc(CCO)c2c1` gave G9a inh 29.4%[59 µM].
`COCCNC(=O)CSc1nc2scc(-c3ccccc3)c2c(=O)[nH]1` gave BAZ2B block -23.3%, G9a inh 50.1µM*, PI5P4Ka inh -20.6, JMJD2A Tudor -10.2% and HP1b chromo inh 14.5%.
